Consider 40 compounds from PubChem BioAssay (Tox21).

Records with an inconclusive call do not appear. Where a call stands in place of a potency, no number is given. Unmarked numbers belong to inactive results. Active and inactive are the calls of the source. The call rests on the fitted dose curve; in most records, active means well fitted activation curve with a large enough effect in the signal ratio in the repeat runs (not every such curve was filed as active); inconclusive means weak or mixed curves; inactive means flat fitted curve, though single readings scatter; the % refers to the signal ratio.
Potency means the concentration at half of the fitted maximal effect.

This assay can be described thus: qHTS assay to identify small molecule agonists of H2AX (AID 1224845). As to conditions: CHO-K1 phospho-H2AX Ser139 HTRF, 3 h; series mostly up to 154 µM. From the text:
National Center for Advancing Translational Sciences [NCATS]
NIH Chemical Genomics Center [NCGC]
U.S. Environmental Protection Agency [EPA]
National Institutes of Environmental Health Sciences [NIEHS]
National Toxicology Program [NTP]
U.S. Food and Drug Administration [FDA]
HTRF phospho-H2AX (Ser139) assay (Cisbio Bioassays, US) enables the quantitative detection of the histone variant H2AX when phosphorylated on serine 139. When double-stranded DNA breaks, either by ionizing radiation or endogenous physiological processes, H2AX becomes phosphorylated at Ser139. This phospho-Ser139 serves as a sensitive biomarker for the detection of such breaks, localizing the site of DNA repair. So, HTRF phospho-H2AX Ser139 is a pertinent assay to study genome stability, the cell cycle, DNA repair, and it serves as a biomarker for cancer, and to understand aging. Wild type CHO-K1 cells were used to identify the inducers of Phospho-H2AX Ser 139 from the Tox21 10K compound collections.
Tox21 Assay Protocol Summary:
The CHO-K1 cells suspended in culture medium containing 10% FBS were dispensed at 1000 cells/ 3 ul/well in 1536-well white wall/solid bottom plates (Greiner Bio-One North America, NC) using a Multidrop Combi (Thermo Fisher Scientific Inc., Waltham, MA). After the assay plates were incubated at 37C overnight, 23 nl of compounds at 15 concentrations (from 5-48 columns) or positive control (from 1 to 4 columns) were transferred to the assay plates using a Pintool station (Wako, San Diego, CA) into each well resulting in a final DMSO concentration of 0.76%. After 3hr incubation at 37C, 1 uL/well Supplemented Lysis buffer (diluted 100 fold blocking reagent in lysis buffer) (HTRF Phospho-H2A.X (S139) Assay kit from Cisbio US Inc., Bedford, MA) was added using a Flying Reagent Dispenser (FRD) (Aurora Discovery, CA). After 10sec spin at 1000 rpm in a plate centrifuge, the assay plates were incubated at room temperature for 30 min. Then followed by the addition of 1 uL/well detection buffer (containing a mixture of two antibodies, one labeled with cryptate, Anti pH2AX (S139)-K and another labeled with d2, Anti H2AX-d2) using FRD. After incubation at room temperature for 24 hr, the time resolved fluorescence at excitation 320 nm and emissions at 665 nm and 620 nm was measured using an Envision plate reader (PerkinElmer, Waltham, MA).
On to `Cc1cc(SC2=C(O)C[C@@](CCc3ccc(N)cc3)(C(C)C)OC2=O)c(C(C)(C)C)cc1CO`, for which the Potency entry is “inactive”.

For the compound `Cc1c(-c2cccnc2)c2ccccc2n1CCCCC(=O)O`, the Potency result is “inactive”.

Regarding `O=P(c1ccccc1)(c1ccccc1)c1ccccc1`, the Potency entry was “inactive”.

On to `Clc1cc(Cl)c2c(c1)N=C1CCCCCN1C2`, for which the Potency result is “inactive”.

As for `Cc1nc(C)c(C)nc1C`, the Potency result was “inactive”.

Take `NCCOCCOCCN`: the Potency entry was “inactive”.

Turning to `Nc1nc(Cl)nc2c1ncn2[C@H]1C[C@H](O)[C@@H](CO)O1`, the Potency was 14.1 µM (active).

With `O=C(Cl)c1cc(Cl)cc(Cl)c1`, the Potency entry was “inactive”.

Regarding `O=C1CCCN1CCO`, the Potency result is “inactive”.

In the case of `CCOc1cc(OCC)c(C(C)=O)cc1OCC`, the Potency entry is “inactive”.

As for `CC(CCl)OC(C)CCl` (stereo not given), the Potency entry is “inactive”.

As for `CC(C)(O)C(=O)O`, the Potency result is “inactive”.

Turning to `CC(C)CC(C)(C)C`, the Potency entry was “inactive”.

Turning to `Cc1ccc(Cl)c(OCC(O)CNC(C)(C)C)c1` (stereo not given), the Potency result is “inactive”.

With `O=C(NC1CCN(CCc2c[nH]c3ccccc23)CC1)c1ccccc1`, the Potency result is “inactive”.

In the case of `CC[C@H](NC(C)C)[C@H](O)c1ccc(O)c2[nH]c(=O)ccc12`, the Potency result was “inactive”.

As to `COC(=O)Cc1cccc2ccccc12`, the Potency entry was “inactive”.

Turning to `N#CCCCC(C#N)CCC#N` (stereo not given), the Potency result was “inactive”.

Regarding `C=CC(=O)NC(C)(C)C`, the Potency result was “inactive”.

Take `Cc1c(N=C=O)cccc1N=C=O`: the Potency result is “inactive”.

Turning to `FC1(F)C(F)(F)C(F)(F)C2(F)C(F)(C1(F)F)C(F)(F)C(F)(F)C1(F)C(F)(F)C(F)(F)C(F)(F)C(F)(F)C12F` (stereo not given), the Potency entry was “inactive”.

In the case of `c1ccc(-c2ccc(-c3ccccc3)cc2)cc1`, the activation (H2AX phosphorylation) is -0.824% [at 31.6 µM].

As to `C(/C=C/C=C/Nc1ccccc1)=Nc1ccccc1`, the Potency entry was “inactive”.

With `Clc1ccccc1-c1nc(-c2ccncc2)no1`, the Potency entry is “inactive”.

With `CC1(COc2ccc(CC3SC(=O)NC3=O)cc2)CCCCC1` (stereo not given), the Potency result is “inactive”.

On to `COc1ccc(C(=O)Nc2ccccc2)cc1[N+](=O)[O-]`, for which the Potency result is “inactive”.

Regarding `Sc1nc(S)nc(S)n1`, the Potency entry is “inactive”.

Turning to `CCCCCCC/C=C/C=O`, the Potency result was “inactive”.

As for `CC1(C)[C@@H]2CC[C@]3(C2)[C@@H]1C(=O)CCC3(C)C`, the Potency entry was “inactive”.

As to `COc1ccc(/C=C/c2cc(OC)cc(=O)o2)cc1`, the Potency result was “inactive”.

Consider `CCCCCCCCC(=O)OCC(C)OC(=O)CCCCCCCC` (stereo not given), for which the Potency entry was “inactive”.

On to `Oc1ccc(Oc2ccccc2)cc1`, for which the Potency is 38.1 µM (active).

For `CCCCCCCCNC`, the Potency result is “inactive”.

Consider `COc1ccc(/C=C/S(=O)(=O)NC(=O)c2ccc(C)cc2Cl)cc1`, for which the Potency result is “inactive”.

`COC(=O)C(C)(C)C`: the Potency result is “inactive”.

`CC(C(=O)O)c1ccc(/C=C2\CCCCC2=O)cc1` (stereo not given): the Potency result is “inactive”.

Consider `CCCCCC1CCC(=O)O1` (stereo not given), for which the Potency result was “inactive”.

In the case of `CCC[Si](OC)(OC)OC`, the Potency entry is “inactive”.

Consider `Cc1ccc2c(Cl)cc(Cl)c(O)c2n1`, for which the Potency entry is “inactive”.

`N#C[C@@H]1CC(F)(F)CN1C(=O)CNC1CC2CCC(C1)N2c1ncccn1` (stereo not given in full): the Potency result was “inactive”.
